The text below walks through data of PubChem BioAssay AID1578 (Sanford-Burnham Center for Chemical Genomics, 2009).

The whole screen tested about 290,000 compounds, of which about 3,000 (1%) were called active. Shown is part of a subset that was picked to be rich in actives. A number with no mark means an inactive call. No stated cut-off is given here; in the data, active means inhibition mostly above about 36% (no sharp cut-off); inactive means mostly below about 34%.

This assay is described as follows: NOD1 signaling inhibitors, primary screen, cell-based, luminescence, uHTS (AID 1578).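 Further: HEK-293T reporter cells stimulated with the NOD1 agonist gamma-tri-DAP.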 The following applies: NOD1-driven NF-kB luciferase reporter cells, at 4 µM, stronger effect = higher value.
With `COc1ccccc1N1CCN(C2CCCN(C(=O)CCC(C)=O)C2)CC1` (stereo not drawn), the inhibition is -21%.

Regarding `O=C(Nc1ccc(S(=O)(=O)Nc2ccccc2)cc1)c1ccc(CN2CCOCC2)cc1`, the inhibition was 76.1% (active).

For `O=C(CN1C(=O)C2CC=CCC2C1=O)NC1CCCCC1` (stereo not drawn), the inhibition is -35.5%.

For the compound `Fc1cnc(N2CCN(c3ccccc3)CC2)nc1N1CCN(c2ccccc2)CC1`, the inhibition was 43.3%.

For the compound `Cc1ccc(O)c(C(CC(=O)NCc2ccco2)c2ccccc2)c1` (stereo not drawn), the inhibition is -21.1%.

Take `CC(C)(C)c1ccc(C(=O)NC(=S)NCc2ccco2)cc1`: the inhibition was -11%.

On to `NC1=NC(=O)/C(=C\c2cccnc2)S1`, for which the inhibition is 53.6% (active).

Turning to `Cc1ccsc1/C=N/Nc1ccc(C(=O)O)cc1`, the inhibition is -2.3%.

`COc1ccc2nc(N/C(N)=N/C(=S)Nc3cccc(C)c3)nc(C)c2c1`: the inhibition was 51.4% (active).

Take `CCOC(=O)c1cc(C)n(-c2c(C)n(C)n(-c3ccccc3)c2=O)c1C`: the inhibition is -12.8%.

Consider `O=C(NNC1=Nc2ccccc2SC1)c1ccc(Cl)cc1`, for which the inhibition was 78.1% (active).

Regarding `Cc1cc(C(=O)CSc2nnc3ccccn23)c(C)n1-c1ccccc1`, the inhibition was 82% (active).

As for `COc1cc2ccccc2cc1C(=O)Nc1ccc2oc(=O)ccc2c1`, the inhibition was 46.4%.

Regarding `CC(C)(C)n1nc2c(c1NC(=O)c1cc(Cl)ccc1[N+](=O)[O-])CS(=O)(=O)C2`, the inhibition was 19.5%.

`COC(=O)c1ccc(Cl)c(NC(=O)c2ccc(-c3ccccc3)cc2)c1`: the inhibition was 6%.

On to `CC1CCc2nc(NC(=O)Cc3cccs3)sc2C1` (stereo not drawn), for which the inhibition is -17.9%.

With `CCCCOc1ccc(/C=C/C(=O)Nc2ccc([N+](=O)[O-])cc2C)cc1`, the inhibition was -22.5%.

As to `COc1ccccc1OCCCOc1ccc(/C=C2\SC(=O)NC2=O)cc1OC`, the inhibition is 54.4%.

Regarding `O=C(NCCOc1ccccc1)c1ccc2c(c1)OCO2`, the inhibition is 55.9% (active).

As for `CCOC(=O)C1CCN(CC(O)COCc2ccc(Cl)cc2)CC1` (stereo not drawn), the inhibition was -12.3%.

On to `COCCNC(=O)/C(C#N)=C/c1nc(N(C)C)n(-c2ccc(F)cc2)c1Cl`, for which the inhibition is -7.8%.

`COc1ccccc1-c1cnnc(N/N=C/c2ccc(-c3cccc(Br)c3)o2)n1`: the inhibition was 52.2% (active).

Take `COc1cc(/C=N/Nc2ccccn2)cc(OC)c1O`: the inhibition was 46.4% (active).

Turning to `O=[N+]([O-])c1cccc(-c2nc3ccccc3s/c2=N/O)c1`, the inhibition was 2.3%.

Consider `CCC(=O)c1ccc(OCC(=O)NC2(C#N)CCCCC2)cc1`, for which the inhibition was -14.9%.

On to `CCCSC(=S)c1c(C)[nH]n(-c2ccccc2)c1=O`, for which the inhibition was 50.5% (active).

In the case of `O=C(COC(=O)c1ccc(S(=O)(=O)N2CCc3ccccc3C2)cc1)NC1CCS(=O)(=O)C1` (stereo not drawn), the inhibition is 3.9%.

As to `N/C(=N\OC(=O)c1cc(Cl)ccc1Cl)c1ccccn1`, the inhibition was 9.6%.

For `COc1ccc(S(=O)(=O)N2Cc3ccccc3CC2C(=O)N2CCOCC2)cc1` (stereo not drawn), the inhibition was 3.2%.

Regarding `Cc1ccc(C)c(C(=O)CN2C(=O)CCC2=O)c1`, the inhibition is -14.2%.

For the compound `Cc1ccc(Sc2cc(NCCCO)c([N+](=O)[O-])c3nonc23)cc1`, the inhibition is 2.1%.

On to `CC(=O)NC1(c2ccccc2)CCN(c2nc(C)cc(C)n2)CC1`, for which the inhibition is -0.9%.

As for `O=C(c1ccc(F)cc1)C(CN1CCOCC1)c1ccccc1` (stereo not drawn), the inhibition is 67.3% (active).

As for `COc1ccc(C2NC(=O)NC(C)=C2C(=O)OCc2ccc3c(c2)OCO3)cc1OC` (stereo not drawn), the inhibition was 15.1%.

As to `CN(C(=O)c1ccccc1C(=O)OCC(=O)NC(=O)NC(C)(C)C)C1CCCCC1`, the inhibition was -11.4%.

With `CCCCCCN(C(=O)CCl)c1ccccc1`, the inhibition was -4.8%.

Consider `COc1ccc(N(C(=O)Cn2nnc(-c3ccc(F)cc3)n2)C(C)C(=O)NC2CCCC2)cc1` (stereo not drawn), for which the inhibition was -22.6%.

Regarding `COC(=O)c1c(NC(=O)CCl)sc(C(=O)N2CCOCC2)c1C`, the inhibition was 80.5% (active).

Consider `CC(=O)Nc1nc(-c2ccc3c(c2)OCO3)cs1`, for which the inhibition is 1.1%.

Turning to `C#CCNC(=O)C1=C[C@@H](c2cn(C(C)=O)c3ccccc23)C[C@@H](OCc2ccc(CO)cc2)O1`, the inhibition was -23.5%.

As for `CCOc1ccc(NC(=O)c2cccc(NC(=O)c3ccccc3)c2)cc1`, the inhibition is 4.1%.

`Cc1ccc(S(=O)(=O)N2CCC(C(=O)NCCCN3CCCC3=O)CC2)cc1C`: the inhibition was -29.3%.

In the case of `CN(C)c1cccc(C(=O)NNC(=S)NC2CCCC2)c1`, the inhibition is -23.1%.

Take `COC(=O)c1ccccc1NC(=O)C(C)n1nc(C)c2c(C)n(-c3ccccc3)nc2c1=O` (stereo not drawn): the inhibition is 7.4%.

Regarding `COC(=O)CN(c1ccc(OC)c(OC)c1)S(C)(=O)=O`, the inhibition is -16%.

As for `CNc1ccccc1C(C)(C)c1cc(-c2cccc(OC)c2)no1`, the inhibition was 53.1% (active).

Regarding `CSc1ccc(C(=O)C2CCCN(C(=O)CN3CCOC3=O)C2)cc1` (stereo not drawn), the inhibition is -29.8%.

Regarding `COc1ccc(N(Cc2ccccc2)C(=O)CSc2nnc(Cn3nnc4ccccc43)o2)cc1`, the inhibition was -12.4%.

Consider `COc1cc(SC)ccc1C(=O)Nc1nccs1`, for which the inhibition is -52.4%.

For the compound `O=C(O)c1ccc(NS(=O)(=O)c2cccc(C(=O)Nc3ccc(Br)cc3)c2)cc1`, the inhibition is -13.1%.

`O=C(CSc1nnc(Cc2ccccc2)o1)NC1CCCCC1`: the inhibition was -2.8%.

As to `COc1ccc(-c2[nH]ncc2CN(C)Cc2cccnc2)c(OC)c1`, the inhibition was -16.3%.

For `O=C(O)CCCCCNC(=O)CCn1cnc2ccccc2c1=O`, the inhibition was 21.1%.

For the compound `Cc1ccc(C(=O)CSc2ncnc3sc4c(c23)CCCC4)cc1`, the inhibition was 31%.

Consider `Brc1ccccc1-n1nnc(-c2nccs2)n1`, for which the inhibition was -44.7%.

Regarding `O=C(Cc1cccc2ccccc12)N/N=C1\CCCc2ccccc21`, the inhibition was 13%.

In the case of `COCCSc1nnc(NC(=O)Cc2ccc(OC)cc2)s1`, the inhibition was -20.4%.

Turning to `O=C(c1ccccc1)N1CCC(c2nc(-c3ccc(S(=O)(=O)N4CCOCC4)cc3)no2)CC1`, the inhibition was 18.2%.

Turning to `CC(=O)N1c2ccc(S(=O)(=O)N3CCC(C(=O)Nc4cccc(C)c4)CC3)cc2CC1C` (stereo not drawn), the inhibition was -24.4%.

Consider `CC(=O)Nc1ccc(S(=O)(=O)Nc2ccc3c(c2)OCCO3)cc1`, for which the inhibition is -25%.

Turning to `CCCCCCCN1C=CC(=O)CC1`, the inhibition is 2%.

Take `N/C(=N/S(=O)(=O)c1ccccc1)c1cccc([N+](=O)[O-])c1`: the inhibition was 2%.

`Cc1cc(Cl)c(S(=O)(=O)N2CCCC2)cc1OCC(=O)NC1CCCCC1`: the inhibition was 28.5%.

Consider `O=Cc1ccc(N2CCCC2)c([N+](=O)[O-])c1`, for which the inhibition is -40.9%.

Take `O=C1OCCC1Sc1nnc(-c2ccc3c(c2)OCO3)o1` (stereo not drawn): the inhibition was -4.4%.

Regarding `O=C(N/N=C/c1ccccn1)c1ccc(NC(=O)c2cccc([N+](=O)[O-])c2)cc1`, the inhibition was -22.2%.

As for `COC(=O)c1ccccc1NC(=O)Nc1cc(C)ccn1`, the inhibition is -16.6%.

In the case of `C=CCN(C(=O)CSc1nc2[nH]ncc2c(=O)n1-c1ccccc1OC)c1ccccc1`, the inhibition is -29%.

Take `O=C(O)c1ccc(S(=O)(=O)c2ccc3c(c2)C(=O)N(c2ccc(Br)cc2)C3=O)cc1`: the inhibition is -8.2%.

For the compound `CC(C)(C)Nc1c([N+](=O)[O-])c(=O)sc2ccccc12`, the inhibition is -30.9%.

Consider `O=C(CSc1nnc(Cn2nnc3ccccc32)o1)N(Cc1ccc(F)cc1)c1ccccc1`, for which the inhibition is 37.1%.

As to `Cc1nc(-c2ccc(NC(=O)c3ccco3)cc2)cs1`, the inhibition is 54.6% (active).

For the compound `Cc1cc(=O)oc2cc(NC(=O)c3ccccc3OC(F)F)ccc12`, the inhibition was -62.7%.

With `CCCCOc1ccccc1/C=N/NC(=O)CC#N`, the inhibition was -26.1%.

As for `CCOC(=O)c1nnc2cc(-c3ccccc3)nn2c1C`, the inhibition was -32.6%.

As for `Cc1ccc(C(=O)N(Cc2cccnc2)Cc2cc3cc(C)ccc3n3nnnc23)cc1`, the inhibition is 52% (active).

Regarding `CC(C)N(C)Cc1nnnn1CC(=O)N(C)Cc1cccc(Cl)c1`, the inhibition is -14.1%.

In the case of `O=C(/C=C/c1ccc(OCc2ccccc2)c(OCc2ccccc2)c1)c1cccnc1`, the inhibition is 87.9% (active).

For the compound `Cc1ccc(-c2cn3nc(C)c(C)nc3n2)cc1`, the inhibition is 46.8%.

`Cc1cc(NS(=O)(=O)c2ccc(NC(=S)NC(=O)c3ccncc3)cc2)no1`: the inhibition is -4.1%.

On to `CCOc1ccc2nc(SCC(=O)c3ccccc3)sc2c1`, for which the inhibition is -38.9%.

Turning to `CC(C)(C)N=Cc1c(O)ccc2oc3c(c12)CCCC3`, the inhibition is -1.4%.

Regarding `CCOC(=O)C1=C(C)N=C2c3ccccc3C(=O)C2C1c1ccc(Cl)cc1` (stereo not drawn), the inhibition was 16.6%.

In the case of `CCCn1c(SCC(=O)c2ccc3c(c2)OCCO3)nc2c1c(=O)n(C)c(=O)n2C`, the inhibition is -19.8%.

Consider `COc1cc(SC)ccc1C(=O)Nc1nc(C)cs1`, for which the inhibition is 91.9% (active).

`CCC/S(C)=N/S(=O)(=O)c1ccc(C)cc1` (stereo not drawn): the inhibition is -6.2%.

`Cc1noc(NC(=O)c2ccc(Cl)c(Cl)c2)c1Cl`: the inhibition was 67.6% (active).

For the compound `COc1ccccc1N1CCN(C(=O)CSc2nc3ccccc3nc2N2CCC(C)CC2)CC1`, the inhibition was 58.1% (active).

Take `COc1ccc(CN(C)C(=O)c2cnc(OC)cc2C(F)(F)F)c(OC)c1`: the inhibition was 1%.

In the case of `CCOC(=O)/C(=C\c1cccnc1)C(=O)c1cc(C(C)=O)c(Nc2ccccc2)s1`, the inhibition is 102% (active).

Regarding `CCOc1ncccc1C(=O)Nc1cc(S(=O)(=O)N2CCOCC2)ccc1N1CCCC1`, the inhibition was 0.1%.

Regarding `O=c1cnc2ccccc2n1Cc1ccccc1C(F)(F)F`, the inhibition is -40.7%.

`CCC(=O)c1ccc(SC(=O)N(C)C)cc1O`: the inhibition was -4.8%.

With `ClCc1nc2ccccc2c2ccccc12`, the inhibition is 64.7% (active).

Regarding `Cc1ccc(NC(=O)c2cc3ccccc3o2)cc1S(=O)(=O)N(C)C`, the inhibition is -60.5%.

Regarding `Cn1cnnc1SCc1ccc(C#N)cc1Cl`, the inhibition is -35.4%.

With `c1ccc(OCCOCCN2CCOCC2)cc1`, the inhibition is 7.9%.

As for `C=CCN1C(=O)C(CC(=O)O)SC1=Nc1ccc(C)cc1` (stereo not drawn), the inhibition was -23.8%.

Consider `COc1ccc(/C=C/c2nc3ccccc3n2C)cc1`, for which the inhibition is 74.4% (active).

Consider `COC1(OC)C(/C=C/c2ccc(Cl)cc2)C(C#N)(C#N)C1(OC)OC` (stereo not drawn), for which the inhibition was 62.6% (active).

Take `O=C(CCl)N(C1CCCC1)C1CCS(=O)(=O)C1` (stereo not drawn): the inhibition was 35.5%.

Turning to `COC(=O)C(C)n1cnc2c(nnn2-c2ccccc2)c1=O` (stereo not drawn), the inhibition was -9.8%.

Turning to `Fc1ccc(OCc2nn[nH]n2)c(F)c1`, the inhibition is -9.1%.
